Wnt act = activators of Wnt/beta-catenin signaling | AID 743398 | hit rate 1.2% among 300,000 | Wnt/beta-catenin reporter cell assay, activator, plate reader | activation, % at 9.35 µM; in the data active means activation above about 30%, passing the limit was not always enough; inconclusive means no clear call, values can overlap the other calls
MITF act = increases MITF-driven TRPM1 promoter luciferase signal. SK-MEL-5 TRPM1-promoter luciferase, 24 h; % of positive control, neutral wells = 0. activation, % at 12.5 µM. hit rate 0.75% among 300,000. AID 588334;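 active means mean activation of at least 80% with every replicate also reaching 80%; inconclusive means mean reaches 80% but some replicate falls short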
GAA850 FXN act = activators of GAA850 frataxin (FXN) promoter; HEK293 lucGAA850 FXN promoter luciferase reporter, 24 h; percent of 10 µM SAHA response; activation, % at 6 µM; hit rate 0.56% among 360,000;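 active means activation above the average of all compounds screened plus 3 SD, cutoff fixed separately per campaign, cut at about 7.5% in these data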
esBAF inh = SWI/SNF esBAF complex inhibition; AID 602393; mouse ES cells, Bmi1-luciferase knock-in reporter, 24 h; 100% = twice the neutral-well signal; hit rate 2% among 350,000; reporter increase, % at 12.5 µM; in the data active means activation above about 40%; inconclusive means no clear call, values can overlap the other calls;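 further: a rise in the Bmi1 reporter signal indicates esBAF inhibition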
C2C12 statin = suppression of simvastatin myotoxicity. rescue of ATP level, % at 7.49 µM. hit rate 0.78% among 330,000. AID 602340. C2C12 myotubes + simvastatin, ATP luminescence, 48 h; scaled: DMSO 0, geranylgeraniol control 100;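 active means mean ATP rescue above about 67%, or every replicate alone reaching that limit, limit read from the data, passing the limit was not always enough; inconclusive means no clear call, values can overlap the other calls; inactive means mean under the limit and some replicate under it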;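 further: myotubes were challenged with 10 µM simvastatin during compound exposure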
Of the large screens only hits and unclear results are named; the others gave an inactive call; ! = not confirmed by another sample. In the library only some 3.3% were active in any assay of this set; here they are far more common.

Cc1cnc(C(=O)Nc2ccc(C)c(S(=O)(=O)N(C)C)c2)cn1	none (no result: esBAF inh, C2C12 statin)
Cc1cc(=O)oc2cc(NC(=O)c3ccccc3Cl)ccc12	Wnt act inconclusive, MITF act 98 (no result: esBAF inh, C2C12 statin)
O=S(=O)(Cc1cc(-c2ccccc2Cl)no1)c1ccccc1	MITF act 89.9, esBAF inh 53.2
C[C@H](CO)N1C[C@H](C)[C@@H](CN(C)C(=O)CCCN(C)C)OCCCC[C@H](C)Oc2ccc(NC(=O)Nc3ccc(C(F)(F)F)cc3)cc2C1=O	C2C12 statin 90 (no result: Wnt act, MITF act, GAA850 FXN act)
N#Cc1nc(COc2ccccc2)oc1N1CCOCC1	C2C12 statin 106
CCCCCCn1c(N2CCC(C)CC2)nc2c1c(=O)[nH]c(=O)n2C	none (no result: Wnt act)
Cn1nccc1C(=O)Nc1ccc(S(=O)(=O)N2CCCC2)cc1	none
S=c1nc(NCCc2ccccc2Cl)c2ccccc2[nH]1	esBAF inh 41
O=C(OCC(=O)C12CC3CC(CC(C3)C1)C2)c1ccc(O)cc1O	esBAF inh 51
CCN(c1ccccc1)S(=O)(=O)c1cnc[nH]1	C2C12 statin 88 (no result: Wnt act)
CCOc1ccc(N(CC(=O)NCc2ccco2)S(=O)(=O)c2ccc(OC)c(OC)c2)cc1	C2C12 statin 108.5 (no result: Wnt act)
CCCC(=O)Nc1ccc2c(c1)OC[C@@H](C)N(C(=O)c1ccncc1)C[C@@H](C)[C@H](OC)CN(C)C2=O	none (no result: Wnt act, MITF act, GAA850 FXN act)
O=C(Nc1nnc(SCc2ccc(Cl)cc2)s1)C1CC(=O)N(Cc2ccccc2)C1 (stereo not given)	Wnt act 34
C/C=C/c1cnc2c(c1)C(=O)N([C@@H](C)CO)C[C@H](C)[C@H](CN(C)C(=O)C1CCC1)O2	none (no result: Wnt act, MITF act, GAA850 FXN act, esBAF inh)
CCCNC(=O)N1C[C@H](C)[C@@H](OC)CN(C)C(=O)c2cc(NC(=O)C3CCC3)ccc2OC[C@@H]1C	none (no result: Wnt act, MITF act, GAA850 FXN act)
CCOc1cc2c(C#N)c(N3CCCCC3)nc(N)c2c(N)n1	esBAF inh 54.5 (no result: Wnt act)
CCOC(=O)c1c(-c2ccc(C)o2)csc1NC(=O)CN1CCOCC1	none (no result: Wnt act)
Cc1cc(C(=O)CSc2ccccc2)cc(C)c1O	esBAF inh 68
COc1ccc2cc3cc(C(=O)NCCCN4CCc5ccccc5C4)sc3nc2c1	none (no result: esBAF inh, C2C12 statin)
COCC(=O)Nc1ccc2c(c1)C(=O)N(C)C[C@@H](OC)[C@@H](C)CN(Cc1ccccc1OC)[C@@H](C)CO2	none (no result: Wnt act, MITF act, GAA850 FXN act)
O=C(Cn1cnc2c(cnn2-c2ccccc2)c1=O)c1ccc(Cl)cc1	C2C12 statin 143.3
COc1ccc(NC(=O)N(C)C[C@@H]2Oc3ncc(C#C[C@@H](C)O)cc3C(=O)N([C@@H](C)CO)C[C@H]2C)cc1	none (no result: Wnt act, MITF act, GAA850 FXN act)
O=C(NCc1ccco1)c1ccc2c(=O)n(CC3CCCO3)c(=S)[nH]c2c1 (stereo not given)	C2C12 statin 91.1 (no result: Wnt act)
COc1cc(Cl)ccc1OCc1cc(C(=O)N2C[C@]3(C)C[C@H]2CC(C)(C)C3)no1	MITF act 124.8 (no result: esBAF inh, C2C12 statin)
Cc1noc(C)c1S(=O)(=O)Nc1ccc2c(c1)C(=O)N([C@@H](C)CO)C[C@H](C)[C@@H](CN(C)C(=O)Nc1ccc(C(F)(F)F)cc1)OCCCC[C@H](C)O2	none (no result: Wnt act, MITF act, GAA850 FXN act, C2C12 statin)
C/C(=N/NC(=O)c1cc(C(C)C)[nH]n1)c1cccs1	Wnt act 33.1
COCC#Cc1cnc2c(c1)C(=O)N([C@H](C)CO)C[C@@H](C)[C@H](CN(C)C(=O)c1cnccn1)O2	none (no result: Wnt act, MITF act, GAA850 FXN act)
COc1ccc(NC(=O)N2CCc3ccccc3C2)c(OC)c1	esBAF inh 54
Cc1ccc(C(=O)Nc2ccc(C(F)(F)F)n(C)c2=O)cc1	Wnt act 53.7 (no result: esBAF inh, C2C12 statin)
COC(=O)c1ccc(/C=C(\C#N)c2ccccn2)cc1	MITF act 107, esBAF inh 102
Nc1nc(Nc2ccccc2)nc2ccccc12	Wnt act 41 (no result: MITF act)
CN(C)S(=O)(=O)c1ccc(C(=O)Nc2nc3ccccc3[nH]2)cc1	esBAF inh 66
COc1ccc(/C=C/C(=O)c2ccccc2)cc1Cn1nnc2ccccc21	Wnt act 43 (no result: esBAF inh, C2C12 statin)
Cn1nc([N+](=O)[O-])nc1S(C)(=O)=O	GAA850 FXN act 18
CNC[C@@H]1Oc2ncc(-c3ccc(OC)cc3)cc2C(=O)N([C@H](C)CO)C[C@@H]1C	none (no result: Wnt act, MITF act, GAA850 FXN act)
C[C@@H]1CN([C@@H](C)CO)C(=O)c2c(c3ccccc3n2C)-c2ccccc2CO[C@H]1CN(C)C(=O)Nc1ccc2c(c1)OCO2	esBAF inh 86 (no result: Wnt act, MITF act, GAA850 FXN act, C2C12 statin)
COc1ccccc1C#Cc1cnc2c(c1)C(=O)N([C@@H](C)CO)C[C@H](C)[C@@H](CN(C)C)O2	none (no result: Wnt act, MITF act, GAA850 FXN act)
COc1ccc(S(=O)(=O)Nc2ccc3c(c2)C(=O)N([C@H](C)CO)C[C@H](C)[C@@H](CN(C)S(=O)(=O)c2ccc(C)cc2)OCCCC[C@H](C)O3)cc1	none (no result: Wnt act, MITF act, GAA850 FXN act, C2C12 statin)
CCc1c(C)nc(SCC(N)=O)c(C#N)c1C	none (no result: Wnt act)
c1ccc(-c2nc3ccccc3s2)nc1	Wnt act 58.8!
Cc1[nH]n(-c2ccccc2)c(=O)c1N=Nc1ccc2c(c1)OCCO2	Wnt act 35.2 (no result: esBAF inh, C2C12 statin)
COc1cccc(-c2ccc3c(c2)O[C@@H](CN(C)C(=O)C2CCC2)[C@H](C)CN([C@@H](C)CO)S3(=O)=O)c1	none (no result: Wnt act, MITF act, GAA850 FXN act)
O=c1oc2ccccc2c(Nc2ccc(F)cc2)c1[N+](=O)[O-]	none (no result: esBAF inh, C2C12 statin)
CCOC(=O)N1CCN(c2ccccc2O)CC1	C2C12 statin 124.4
Cc1ccc(NC(=O)c2ccc3ccccc3n2)cc1S(=O)(=O)N(C)C	Wnt act 43.2, MITF act 119.0, esBAF inh 82.6
O=C(c1ccc(Cl)c([N+](=O)[O-])c1)N(Cc1ccccc1)C1CCS(=O)(=O)C1 (stereo not given)	none (no result: esBAF inh, C2C12 statin)
O=C(Nc1ccc(-n2ccc(C(F)(F)F)n2)cc1)c1cccs1	MITF act 122.9
COc1ccc(S(=O)(=O)N(C)C[C@H]2Oc3c(NC(=O)Nc4ccc(C(F)(F)F)cc4)cccc3C(=O)N([C@@H](C)CO)C[C@@H]2C)cc1	none (no result: Wnt act, MITF act, GAA850 FXN act)
CCOc1cccc(/C=C/c2ccc3cccc(O)c3n2)c1OC	Wnt act 40
O=C(Nc1ccccc1Cl)NC1CCCCCCC1	esBAF inh 58.9
CN(C)/C=N/c1sc2c(c1C#N)CCCCC2	esBAF inh 54
Cc1ccc2nc(-c3ccc(N)cc3)sc2c1	none (no result: MITF act, esBAF inh, C2C12 statin)
O=C(Nc1ccc(-c2ccc3nncn3n2)cc1)C1CCCC1	Wnt act 44.2
Cc1cc(Nc2ccc(Br)cc2)nc(-c2ccccc2O)n1	none (no result: MITF act)
CNC(=O)c1sc(-c2ccccc2)nc1C	none (no result: Wnt act)
CO[C@H]1CN(C)C(=O)c2cc(NC(=O)Nc3cccc(F)c3)ccc2OC[C@@H](C)N(C(=O)Nc2c(C)noc2C)C[C@@H]1C	none (no result: Wnt act, MITF act, GAA850 FXN act)
O=C1CCN(Cc2ccccc2)CCN1CCSc1ccccc1	esBAF inh 61
CC(=O)c1ccc(NC(=O)CCc2nnc3ccc(N4CCCC4)nn23)cc1	esBAF inh 57
COc1ccc(-n2cc(-c3ccc(Cl)cc3)[nH]c2=S)cc1	none (no result: esBAF inh, C2C12 statin)
COc1ccc2[nH]c3c(=O)n(CCc4ccccc4)cnc3c2c1	Wnt act 37 (no result: esBAF inh, C2C12 statin)
O=C(NC(=S)Nc1ccc(O)cc1)C1CCCC1	none
CC(=O)Nc1ccc(NC(=O)COC(=O)c2ccco2)cc1	none (no result: esBAF inh, C2C12 statin)
COCC(=O)N1C[C@@H](C)[C@@H](OC)CN(C)C(=O)c2ccc(NC(=O)c3ccccc3)cc2OC[C@H]1C	none (no result: Wnt act, MITF act, GAA850 FXN act)
ClC(Br)=C(n1cnc2ccccc21)n1cnc2ccccc21	C2C12 statin 90
c1ccc(Nc2ccccn2)cc1	none (no result: MITF act)
CCCN(C)C[C@H]1OCCCC[C@@H](C)Oc2ccc(NS(=O)(=O)c3cn(C)cn3)cc2C(=O)N([C@H](C)CO)C[C@@H]1C	none (no result: Wnt act, MITF act, GAA850 FXN act)
